This passage reports growth results from PubChem BioAssay (NCI).

Each structure is given as a SMILES string. About 83,000 compounds went through this panel and 20% of them were active in at least one assay; those are over-represented in the sample as a whole.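 Single-concentration screen, 48 h exposure, 96-well plates. Endpoint: percent growth. Below 10 = active.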 Values without a mark were called inactive. Calls of active or inactive are those of the source.

Common to all, as to test: NCI-60 one-dose screen, 48 h (100 = growth as untreated, 0 = no growth, -100 = all killed)
What all share (conditions): 10 µM unless noted

Assay [1] concerns NCI-H23 lung.
In assay [2] the test system is NCI-H226 lung.
The test system of assay [3] is NCI-H322M lung.
For assay [4], the system named is HOP-62 NSCLC.
Assay [5] deals with NCI-H460 lung.
The subject of assay [6] is HOP-92 NSCLC.
Assay [7] relates to NCI-H522 lung.
For assay [8], the system named is A549/ATCC NSCLC.
In assay [9] the test system is 786-0 renal.
Assay [10] concerns COLO 205 colon.
In assay [11] the test system is DU-145 prostate.
For assay [12], the system named is K-562 leukemia.
Assay [13] relates to MALME-3M melanoma.
Assay [14] concerns MDA-MB-231 breast.
Assay [15] concerns RXF 393 renal.
Assay [16] has as its system SF-268 CNS.
In assay [17] the test system is SF-295 CNS.
Assay [18] deals with SF-539 CNS.
For assay [19], the system named is UACC-257 melanoma.
The subject of assay [20] is M14 melanoma.

`Cc1cccc(N2CCN(C3=C(Cl)C(=O)c4ncccc4C3=O)CC2)c1`: the growth in [1] was 55.3%; in assay [2] it was 90.3%; in assay [3], 93.8%; in assay [4], 83.3%; in assay [5] it was 58.4%; in assay [6], 144%. The growth in assay [7] was 26.7%; in [8], 93.8%; in assay [9], 104%; in assay [10], 90.4%; in [11], 44.7%; in assay [12], 9.9% (active). The growth in [13] was 24.4%; in assay [14], 84.8%; in [15], 52.2%; in [16], 82.9%; in assay [17] it was 101%; in assay [18], 92.1%. The growth in assay [19] was 61.5%; in assay [20], 75.3%.

Take `CC(=O)Nc1nc(C)c(-c2csc(Nc3ccccc3)n2)s1`: the growth in [1] is 35.2%; in assay [2] it was 19.4%; in [3], 27.6%; in assay [4] it was 42.8%; in [5], 21.8%; in [6], 24.6%. Also, the growth in [7] was 9.26% (active); in assay [8] it was 44.3%; in assay [9], 25.7%; in assay [10], 38%; in assay [11], 30%; in assay [12], 24.8%. Also, the growth in assay [13] was 13%; in assay [14], 33%; in [15], 6.02% (active); in [16], 46.7%; in [17], 11.9%; in [18], 15.9%. Further, the values for the growth in assay [19] and in assay [20] were 50.7% and 35.3%, respectively.

For `Cc1ccccc1NC(=O)Nc1nc2ccc([N+](=O)[O-])cc2s1`, the growth in assay [1] is 5.79% (active); in assay [2], 15.4%; in assay [3], 9.34% (active); in assay [4] it was 2.78% (active); in assay [5], 5.87% (active); in assay [6], -24.6% (active). Moreover, the growth in assay [7] was -10.9% (active); in assay [8], 9.2% (active); in assay [9], 13.1%; in [10], 10.9%; in assay [11] it was 20.3%; in assay [12] it was 5.43% (active). In addition, the growth in [13] is -6.54% (active); in assay [14], 17.6%; in assay [15] it was 12.1%; in assay [16], 18.6%; in assay [17], 6.9% (active); in assay [18], 13.6%. For the same compound, the growth was -1.96% (active) in [19] and 19.9% in assay [20].

`CC1CCN(CC(=O)Nn2c(COc3ccccc3)nc3ccccc3c2=O)CC1`: the growth in assay [1] is 91.7%; in assay [2], 84.6%; in [3], 95.4%; in [4], 91.9%; in [5], 90.6%; in assay [6], 96.2%. Also, the growth in assay [7] is 75.4%; in assay [8], 90.9%; in assay [9] it was 99%; in assay [10] it was 84.1%; in assay [11] it was 101%; in [12], 32.2%. The growth in [13] was 79.5%; in [14], 78.4%; in [15], 94.2%; in assay [16] it was 99.4%; in [17] it was 96.9%; in assay [18], 88.6%. The values for the growth in assay [19] and in [20] were 95.4% and 78.9%, respectively.

Consider `CN1CCN(c2ccc(Nc3nc(NCCNC(=O)c4ccc(F)cc4)c4sccc4n3)cc2)CC1`, for which the growth is 74.2% in assay [1]; 91.1% in [2]; 81.7% in [3]; 99.4% in [4]; 84.5% in [5]; 50.1% in [6]. For the same compound, the growth in assay [7] was 68.1%; in assay [8], 77.9%; in assay [9] it was 52.3%; in [10] it was 44.3%; in assay [11], 87.8%; in assay [12] it was 19.8%. Further, the growth in assay [13] was -54.2% (active); in [14], 59.4%; in assay [15], 14.1%; in assay [16] it was 73.8%; in assay [17], 61%; in assay [18] it was -64.7% (active). The results for the growth in assay [19] and in assay [20] were 0.258% (active) and -10.1% (active), respectively.

For `O=c1c2cc(-c3ccc(F)cc3F)ccc2n(Nc2ccccc2)c(=O)n1-c1cccc(C(F)(F)F)c1`, the growth in assay [1] is 2.36% (active); in assay [2], 14.7%; in [3], 7.15% (active); in assay [4], 10.9%; in [5] it was 9.35% (active); in assay [6], -33.3% (active). In addition, the growth is -5.32% (active) in [7]; 10.5% in assay [8]; 48.2% in assay [9]; 74.1% in assay [10]; 26.6% in [11]; 6.95% (active) in [12]. Besides, the growth was -18.4% (active) in assay [13]; -5.2% (active) in [14]; 5.77% (active) in assay [15]; 22% in assay [16]; -2.47% (active) in assay [17]; 18% in [18]. Also, the growth in assay [19] was -1.25% (active); in [20], 21.6%.

As for `COc1ccc(/C=N/NC(=O)CSc2nc(-c3cnccn3)cc(-c3cccs3)c2C#N)cc1OC`, the growth was 66.6% in assay [1]; 47% in assay [2]; 91.9% in assay [3]; 77.1% in assay [4]; 56.2% in assay [5]; 37.8% in [6]. The growth in assay [7] was 76.5%; in assay [8], 74.8%; in assay [9] it was 53.1%; in assay [10], 107%; in assay [11] it was 100%; in assay [12], 95.5%. The growth in assay [13] was 69.1%; in assay [14], 50.1%; in [15], -12.9% (active); in assay [16], 70.5%; in assay [17], 83.1%; in [18], 36.7%. Besides, the values for the growth in [19] and in assay [20] were 91.7% and 77.5%, respectively.

`CCN(CC)c1ccc(/C=N/NC(=O)c2ccc(NS(C)(=O)=O)cc2)cc1`: the growth in assay [1] was 36.5%; in assay [2] it was 51.8%; in assay [3], 27.3%; in assay [4], 17.4%; in [5], 8.88% (active); in assay [6], 80%. Also, the growth was 21.8% in [7]; 29.9% in [8]; 13.5% in assay [9]; 13.9% in assay [10]; 37.9% in assay [11]; 14.8% in assay [12]. The growth in [13] is 15.5%; in assay [14], 43.2%; in assay [15], 12.3%; in [16], 32%; in assay [17] it was 11.4%; in assay [18], 18.6%. Moreover, the growth in [19] is -4.47% (active); in assay [20], 0.0523% (active).
